Assay outcomes from PubChem BioAssay.
MsrA act – activators of bovine methionine sulfoxide reductase A | purified bovine MsrA, absorbance read-out | activation, % at 10.6 µM | 360,000 tested, 0.3% active | AID 602163; in the data active means activation above about 7.5%;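 further: 0% = vehicle and 100% = reference activator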
MsrA inh – inhibits bovine methionine sulfoxide reductase A; purified bovine MsrA, absorbance read-out; inhibition, % at 15.5 µM; 360,000 tested, 0.75% active; AID 651718; in the data active means inhibition above about 4.5%;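 further: 0% = vehicle wells with enzyme and 100% = reference inhibitor wells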
PG9 Ab binder – binds the HIV-1 gp120 antibody PG9; TR-FRET gp120-PG9 antibody binding; inhibition, % at 6.7 µM; 360,000 tested, 0.43% active; AID 624416; in the data active means inhibition above about 8.5%
rCAG binder – binds r(CAG) RNA repeats; 370,000 tested, 1.3% active; inhibition, % at 3 µM; r(CAG) RNA repeat, TO-PRO-1 dye displacement fluorescence;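 active means inhibition above the plate cutoff, the mean of all test compounds on that plate plus 3 SD, cut at about 35% in these data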;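 further: 0% = DMSO alone and 100% = 100 µM mitoxantrone as full dye displacement; higher means more dye released from RNA so lower well fluorescence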
sPLA2-III inh – Blocks human group III sPLA2 activity; AID 743126; QFRET BODIPY PC-A2 liposome hydrolysis, fluorescence; inhibition, % at 12.2 µM; 370,000 tested, 0.56% active;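 active means inhibition above mean plus 3 SD of compounds lying within the high and low control bounds, cut at about 19% in these data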;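 further: 0% = median of test compound wells and 100% = no enzyme DMSO wells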
Target sequence (Q9NZ20 whole entry, looked up): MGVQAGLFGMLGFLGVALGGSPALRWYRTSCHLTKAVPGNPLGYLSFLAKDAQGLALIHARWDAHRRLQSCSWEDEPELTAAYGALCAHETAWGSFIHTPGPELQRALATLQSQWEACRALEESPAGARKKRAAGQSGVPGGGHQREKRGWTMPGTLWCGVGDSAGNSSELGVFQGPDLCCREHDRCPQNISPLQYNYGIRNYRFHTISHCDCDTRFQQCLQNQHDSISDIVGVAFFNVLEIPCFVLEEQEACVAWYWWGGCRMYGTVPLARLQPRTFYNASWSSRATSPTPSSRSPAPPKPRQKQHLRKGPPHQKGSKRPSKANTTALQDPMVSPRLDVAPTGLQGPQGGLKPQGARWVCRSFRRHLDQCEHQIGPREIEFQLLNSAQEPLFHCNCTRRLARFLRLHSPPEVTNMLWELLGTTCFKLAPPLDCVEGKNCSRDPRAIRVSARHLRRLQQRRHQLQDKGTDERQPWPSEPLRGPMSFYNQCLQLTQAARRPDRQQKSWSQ
rCAG bind conf – r(CAG) RNA repeat binding, confirmation. 4,300 tested, 70% active. AID 652065. inhibition, % at 3 µM. TO-PRO-1 dye displacement fluorescence. shares compounds with rCAG binder;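 active means inhibition above a per-plate cutoff, the mean inhibition of sample wells plus 3 SD, cut at about 35% in these data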;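 further: loss of TO-PRO-1 fluorescence as compound displaces dye from 1x1 AA loop RNA; 0% = DMSO only wells and 100% = 100 µM mitoxantrone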
DNA CAG counter – DNA CAG dye complex inhibition counter-screen. d(CAG) DNA oligo TO-PRO-1 dye displacement, fluorescence. shares compounds with rCAG binder. 4,300 tested, 94% active. AID 652068. inhibition, % at 3 µM;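 active means inhibition above its plate's cutoff, the mean test-well inhibition plus 3 SD, cut at about 4.8% in these data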;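 further: 0% = DNA dye mix with DMSO and 100% = 100 µM mitoxantrone; hits displace the dye from DNA and so lower well fluorescence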
dCAG dye DR – DNA CAG dye complex inhibition, dose response counter-screen; DNA CAG/GTC duplex TO-PRO-1 dye displacement fluorescence; 250 tested, 20% active; IC50, µM; shares compounds with rCAG binder; in the data active means IC50 below about 10 µM
Active calls of the source: *; i = inactive; / = no result shown. Hits are enriched below; roughly 3.2% of the tested compounds scored in any of these assays.

SMILES | MsrA act | MsrA inh | PG9 Ab binder | rCAG binder | sPLA2-III inh | rCAG bind conf | DNA CAG counter | others
CCC(C)NS(=O)(=O)c1ccc(NC(=O)c2cccs2)cc1 (stereo not given) | -1 | -1 | 0 | 2 | -9 | / | /
CCc1cccc(OCC(=O)Nc2c[nH]c(=O)[nH]c2=O)c1 | 1 | -1 | 2 | 2 | 0 | / | /
CCOC(=O)c1c(-c2ccccc2Cl)csc1NC(=O)CSc1nc(C)cc(=O)[nH]1 | -9 | 0 | -3 | 38* | -34 | 45* | 15*
CCOc1ccc2nc(NC(=O)Nc3cccs3)sc2c1 | -2 | 0 | 0 | 64* | -9 | 29 | 28*
COc1ccc(-c2nc3ccc(Br)cn3c2Cc2ccccc2C(F)(F)F)cc1OC | -3 | 0 | -1 | 43* | -7 | 19 | 4.8*
CCSc1nsc(NC(=O)Nc2cccc(F)c2)n1 | -4 | 1 | -2 | 63* | -10 | 16 | 17*
Cc1ccc(Cn2cc(CN3[C@@H](Cc4ccccc4)COc4cc(Br)ccc4S3(=O)=O)nn2)cc1 | / | / | / | 1 | 5 | / | /
COC(=O)c1ccc(COc2ccccc2/C=C/C(=O)c2ccc(OCC(=O)O)cc2)cc1 | -2 | 3 | -1 | 56* | -18 | 64* | 24*
CCCCCCCCCCS(=O)(=O)N/N=C/c1ccc([N+](=O)[O-])cc1 | -3 | 0 | 0 | 42* | -20 | 52* | 16*
O=C(OCc1cn(Cc2cccc(Cl)c2)nn1)N1CCCC1 | / | / | / | 2 | 1 | / | /
Cc1ccc(S(=O)(=O)N2[C@@H](c3ccccc3F)C(C(=O)O)=CC[C@H]2c2cccs2)cc1 | -2 | -1 | -1 | 45* | -9 | 46* | 12*
O=C(CN1C(=O)S/C(=C\c2ccc(O)c([N+](=O)[O-])c2)C1=O)Nc1ccc(N2CCOCC2)cc1 | -3 | -1 | -2 | -1 | 7 | / | /
COC(=O)c1ccc(C(C(=O)NC2CCCCC2)N(Cc2ccccc2)C(=O)Cc2cccs2)cc1 (stereo not given) | -3 | 0 | 0 | 1 | 0 | / | /
COC(=O)N1C[C@H](OCc2ccccc2)[C@H]2C[C@@H]1c1ccccc1O2 | / | 1 | 1 | 0 | 14 | / | /
Cc1scc(-c2n[nH]c(=S)n2Cc2ccccc2)c1C | -3 | -1 | -3 | 3 | 18 | / | /
Cc1nc(NS(=O)(=O)c2ccccc2)sc1C(=O)NNS(=O)(=O)c1ccccc1 | -6 | 2 | -2 | 17 | 2 | / | /
CN1C(=O)/C(=C/c2ccc(-c3ccccc3[N+](=O)[O-])o2)SC1=Nc1ccc(Cl)c(C(=O)O)c1 | -3 | 0 | 0 | 43* | -3 | 85* | 51*
CCOC(=O)[C@@]12CCCC=C1N(CCc1ccc(Cl)cc1)C(=O)[C@H]2CC(=O)N1CCOCC1 | / | / | / | 5 | 7 | / | /
COCCNC(=O)/C(C#N)=C/c1ccc(C(=O)O)cc1 | 0 | -1 | 1 | -1 | 1 | / | /
CCOC(=O)C(C)N1C(=O)S/C(=C\c2ccc(-c3ccccc3C(=O)O)o2)C1=O (stereo not given) | -2 | 2 | -1 | 37* | -9 | 40* | 12*
COc1cc([N+](=O)[O-])cc(/C=N/NC(=O)C(C)Nc2ccccc2C)c1O (stereo not given) | -2 | 2 | -4 | 36* | -3 | 29 | 10*
O=C(O[C@H]1CC[C@@]23CCCN2C(=O)CCC[C@H]3C1)N1CCCC1 | / | / | / | / | 0 | / | /
COc1ccc(CN2C(C(=O)NC3CCCC3)CSCCS2(=O)=O)cc1 (stereo not given) | / | / | / | 5 | 14 | / | /
COc1ccc(OC)c(S(=O)(=O)N2CCCCC2C(=O)N2CCN(c3ccccc3F)CC2)c1 (stereo not given) | / | / | / | 2 | 2 | / | /
O=C(Nc1ccc(Cl)cc1)c1cc(S(=O)(=O)Nc2ccccn2)ccc1Cl | -1 | 0 | -1 | 15 | -5 | / | /
SMILES | MsrA act | MsrA inh | PG9 Ab binder | rCAG binder | sPLA2-III inh | rCAG bind conf | DNA CAG counter | others
CCCc1cc(=O)[nH]c(SCC(=O)Nc2nc3ccc(OCC)cc3s2)n1 | -5 | 0 | 2 | 49* | -12 | 40* | 12*
Cc1nc(-c2ccc(S(=O)(=O)Nc3ccc(Br)cc3Cl)s2)cs1 | -1 | 1 | -1 | 74* | -62 | 66* | 27*
COc1ccc(C(=O)NCc2ccc(-c3nc4ccccc4s3)cc2)cc1 | -3 | 2 | -1 | 3 | -4 | / | /
COc1ccc(/C=C(\NC(=O)c2ccc(OC)cc2)C(=O)Nc2ccccc2C(=O)O)cc1 | -4 | 4 | 2 | 39* | -5 | 22 | 4
O=C(O)C/C(=C\c1cccc(NC(=O)c2ccccc2Cl)c1)c1nc2ccccc2s1 | -4 | 4 | 0 | 54* | -2 | 57* | 24*
c1ccc(N2CCOCCOCCOCCOCC2)cc1 | -1 | 0 | 0 | 0 | 8 | / | /
CC(C)c1ccc(NC(=O)Nc2nc(C(C)N)cs2)cc1 (stereo not given) | -4 | 0 | 3 | 33 | 11 | / | /
CC1CCC2(CC1)CCN(CCCOC(=O)Nc1cccc(F)c1)C2=O (stereo not given) | / | / | / | -3 | -4 | / | /
CCCOc1ccc(N2C(=O)CC(SCC(N)C(=O)OCC)C2=O)cc1 (stereo not given) | 0 | -1 | 0 | -5 | -3 | / | /
CC(C)(C)C(=O)Nc1ccc(C(=O)Nc2cc(NC(=O)c3ccc(NC(=O)C(C)(C)C)cc3)cc(C(=O)O)c2)cc1 | -1 | 0 | -3 | 44* | -3 | 67* | 30*
COC(=O)C1CN(Cc2ccc(OC)cc2)CCS(=O)(=O)N1Cc1ccc(C(F)(F)F)cc1 (stereo not given) | / | / | / | -1 | 1 | / | /
COc1ccc(/C=N/Nc2nc(=O)[nH]nc2C)cc1OC | -1 | 5 | -2 | -1 | 3 | / | /
O=C(O)c1ccn2c(C(=O)c3ccc(Cl)cc3)c(-c3ccccc3)cc2c1 | -9 | -1 | 0 | 68* | -22 | 64* | 23* | dCAG dye DR=i
CCCCc1c(O)nc(SCC(=O)Nc2cccc3ccccc23)n(-c2ccccc2OC)c1=O | -3 | 0 | 1 | 35* | -3 | 27 | 7.8*
CC(=O)c1ccc(NC(=O)CSc2ccsc2[N+](=O)[O-])cc1 | -13 | 0 | -2 | 35* | -5 | 20 | 14*
CC(C)CN(c1ccccc1)S(=O)(=O)c1nnc(NC(=O)c2ccco2)s1 | -7 | 2 | 0 | 48* | -1 | 48* | 16*
C=CCN1[C@@H](CC(C)C)COc2cc(F)ccc2S1(=O)=O | / | / | / | 2 | 7 | / | /
